# Measured values published in PubChem BioAssay (NCI).
# Compounds without any hit were thinned out: in the full panel of roughly 79,000, 15% have a hit. Values without a mark were called inactive. The source made the active and inactive calls. No stated cut-off is given here; in the data, active means growth inhibition above about 70%; inactive means the rest.
# Assay: NCI Yeast Anticancer Drug Screen. Data for the sgs1 strain (AID 173);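 further: 0% = growth of vehicle-only control cultures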
# Details: S. cerevisiae sgs1 mutant, hits give high values
# Experimental: Growth inhibition of yeast strains with defined genetic alterations is measured as a screen for potential anti-cancer activity. Selected strains with alterations in DNA damage repair or cell cycle control were exposed to compounds and growth inhibition was measured relative to vehicle treated controls. The strain used in this assay is sgs1
SMILES,growth inhibition (at 1.2 µM) [%],growth inhibition (at 3.7 µM),growth inhibition (at 11.0 µM),growth inhibition (at 33.0 µM),growth inhibition (at 100.0 µM)
CCC(=O)Nc1ccc(N=NN(C)C)cc1,-13,-8%,2%,46%,99% (active)
O=[N+]([O-])c1ccc(C(c2c[nH]c3ccccc23)c2c[nH]c3ccccc23)cc1,33,98% (active),97% (active),95% (active),88% (active)
O=[N+]([O-])c1cn[n+]([O-])c2ccccc12,40,71% (active),84% (active),98% (active),98% (active)
CC1=NN(C(=O)CC(=O)NC(=O)/C=C\c2ccccc2)C(=O)C1N=Nc1ccc([N+](=O)[O-])cc1 (stereo not given),2,16%,61%,77% (active),74% (active)
Clc1nc(Cl)nc(Nc2cccc3ccccc23)n1,31,47%,77% (active),96% (active),98% (active)
O=C(Cc1ccccc1)NNc1nc(NNC(=O)c2ccncc2)nc(Nc2ccc(Cl)cc2)n1,3,7%,7%,6%,4%
Cc1ccc(NC(=O)CCC(=O)C(C)C(=O)c2ccccc2)c(C)c1 (stereo not given),0,-1%,-3%,-1%,-1%
CC(=O)/C=C/c1cccc([N+](=O)[O-])c1,1,7%,15%,50%,95% (active)
